Results on 1 sequence are retold here after paper PMC7862700, “An all-to-all approach to the identification of sequence-specific readers for epigenetic DNA modifications on cytosine”.

What all share (assay): DAPPL (digital affinity profiling via proximity ligation, sequencing); 10 mM Tris-HCl pH 7.5, 50 mM NaCl, 1 mM DTT, 4% glycerol, room temperature, 30 min; GST-TFs on glutathione beads, 16-mer random dsDNA library, 0.1% formaldehyde crosslink after washing; high values mean tight binding
One assay deals with T1, FLI1 (Homo sapiens, UniProt Q01543 1-452).
T1 sequence: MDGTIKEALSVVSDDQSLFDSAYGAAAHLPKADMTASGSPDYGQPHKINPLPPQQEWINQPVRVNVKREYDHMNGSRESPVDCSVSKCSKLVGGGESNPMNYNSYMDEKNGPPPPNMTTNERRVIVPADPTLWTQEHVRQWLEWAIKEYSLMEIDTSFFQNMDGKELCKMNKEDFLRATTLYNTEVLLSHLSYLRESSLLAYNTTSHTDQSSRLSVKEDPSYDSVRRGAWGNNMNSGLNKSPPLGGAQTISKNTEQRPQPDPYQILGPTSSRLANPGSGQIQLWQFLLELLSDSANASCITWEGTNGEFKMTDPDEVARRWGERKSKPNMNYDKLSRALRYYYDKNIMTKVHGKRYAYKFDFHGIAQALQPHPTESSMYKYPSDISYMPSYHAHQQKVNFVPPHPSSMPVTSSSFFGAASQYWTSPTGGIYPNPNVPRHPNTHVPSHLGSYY
As to conditions: protein: recombinant; tags: N-terminal GST; dsDNA, one strand shown. Summed up: (§1)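 The binding signal reported is, for every hexamer, its read frequency for a factor over its read frequency for the tag-only sample. Reads came from pools of yeast-expressed, GST-fused human transcription factors on glutathione beads, barcoded with DNA and mixed with that sample, which were incubated with 200 nmole of a random double-stranded 16-mer DNA library in Tris/NaCl/DTT/glycerol buffer at room temperature for 30 min. After washing, the pools were crosslinked with 0.1% formaldehyde, proximity-ligated with BsaI/T4 ligase for 1 h at 37 °C, PCR-amplified and sequenced on an Illumina NextSeq500.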

Another assay concerns the target T2, ELK1 (Homo sapiens, UniProt P19419 1-428).
T2 sequence: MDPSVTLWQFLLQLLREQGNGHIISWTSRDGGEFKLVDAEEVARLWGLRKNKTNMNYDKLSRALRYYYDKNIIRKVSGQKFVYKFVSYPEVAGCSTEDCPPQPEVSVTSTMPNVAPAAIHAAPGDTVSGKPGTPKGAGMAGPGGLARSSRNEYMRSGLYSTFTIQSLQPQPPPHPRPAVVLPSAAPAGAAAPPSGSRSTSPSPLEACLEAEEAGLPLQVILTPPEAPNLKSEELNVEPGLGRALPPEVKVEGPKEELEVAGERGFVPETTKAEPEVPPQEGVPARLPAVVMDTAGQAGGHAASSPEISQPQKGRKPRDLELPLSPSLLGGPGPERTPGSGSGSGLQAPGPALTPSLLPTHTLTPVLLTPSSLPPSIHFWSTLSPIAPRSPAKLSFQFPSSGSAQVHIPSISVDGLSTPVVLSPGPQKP
The note with it: protein: recombinant; tags: N-terminal GST; dsDNA, one strand shown. Summed up: as §1

In a further assay the target is T3, GABPA (Homo sapiens, UniProt Q06546 1-454).
T3 sequence: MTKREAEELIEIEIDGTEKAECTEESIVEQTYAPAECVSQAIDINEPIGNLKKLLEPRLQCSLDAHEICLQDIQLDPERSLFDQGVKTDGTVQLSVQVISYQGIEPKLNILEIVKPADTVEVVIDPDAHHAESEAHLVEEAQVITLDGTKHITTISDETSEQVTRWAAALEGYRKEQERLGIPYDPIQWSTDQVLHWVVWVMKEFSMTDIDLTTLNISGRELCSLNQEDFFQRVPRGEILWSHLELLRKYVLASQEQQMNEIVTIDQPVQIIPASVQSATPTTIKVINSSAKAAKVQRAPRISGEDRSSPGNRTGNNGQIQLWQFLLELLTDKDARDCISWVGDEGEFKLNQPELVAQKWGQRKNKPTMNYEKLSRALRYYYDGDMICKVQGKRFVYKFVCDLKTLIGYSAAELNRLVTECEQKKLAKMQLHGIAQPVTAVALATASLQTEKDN
The note with it: protein: recombinant; tags: N-terminal GST; dsDNA, one strand shown. Summed up:
as §1

The next assay addresses T4, ERG (Homo sapiens, UniProt P11308 1-479).
T4 sequence: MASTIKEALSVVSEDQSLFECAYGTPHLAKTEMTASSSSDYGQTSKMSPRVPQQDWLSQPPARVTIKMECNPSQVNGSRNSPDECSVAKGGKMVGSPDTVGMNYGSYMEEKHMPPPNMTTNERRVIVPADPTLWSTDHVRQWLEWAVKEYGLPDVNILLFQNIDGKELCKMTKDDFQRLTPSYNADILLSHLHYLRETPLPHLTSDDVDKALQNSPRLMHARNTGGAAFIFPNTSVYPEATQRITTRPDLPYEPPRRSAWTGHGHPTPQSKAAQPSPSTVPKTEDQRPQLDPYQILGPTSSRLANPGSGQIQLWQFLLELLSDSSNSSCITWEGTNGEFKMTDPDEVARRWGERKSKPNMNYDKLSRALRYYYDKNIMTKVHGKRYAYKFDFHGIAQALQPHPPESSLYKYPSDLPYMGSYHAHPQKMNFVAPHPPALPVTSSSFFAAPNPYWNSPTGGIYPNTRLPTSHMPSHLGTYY
The note with it: protein: recombinant; tags: N-terminal GST; dsDNA, one strand shown. Summed up: as §1

In another assay the target is ELF1 (Homo sapiens, UniProt P32519 1-619). The note with it: protein: recombinant; tags: N-terminal GST; dsDNA, one strand shown. In short, it runs like this: as §1
The target in another assay is T5, EHF (Homo sapiens, UniProt Q9NZC4 1-300).
T5 sequence: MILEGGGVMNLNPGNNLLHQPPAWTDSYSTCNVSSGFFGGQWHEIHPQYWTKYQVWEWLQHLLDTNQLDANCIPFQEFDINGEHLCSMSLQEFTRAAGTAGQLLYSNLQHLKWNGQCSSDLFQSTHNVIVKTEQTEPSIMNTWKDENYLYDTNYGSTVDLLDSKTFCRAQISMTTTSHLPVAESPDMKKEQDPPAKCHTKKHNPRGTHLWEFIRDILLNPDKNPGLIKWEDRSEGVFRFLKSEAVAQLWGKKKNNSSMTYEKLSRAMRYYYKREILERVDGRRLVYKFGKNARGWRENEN
As to conditions: protein: recombinant; tags: N-terminal GST; dsDNA, one strand shown. Summed up: as §1

The next assay deals with SPI1 (Homo sapiens, UniProt P17947 1-270). As to conditions: protein: recombinant; tags: N-terminal GST; dsDNA, one strand shown. In short, it runs like this: as §1
The target in a further assay is SPIB (Homo sapiens, UniProt Q01892 1-262). The note with it: protein: recombinant; tags: N-terminal GST; dsDNA, one strand shown. Summed up:
as §1

The next assay has as its target T6, ELK3 (Homo sapiens, UniProt P41970 1-407).
T6 sequence: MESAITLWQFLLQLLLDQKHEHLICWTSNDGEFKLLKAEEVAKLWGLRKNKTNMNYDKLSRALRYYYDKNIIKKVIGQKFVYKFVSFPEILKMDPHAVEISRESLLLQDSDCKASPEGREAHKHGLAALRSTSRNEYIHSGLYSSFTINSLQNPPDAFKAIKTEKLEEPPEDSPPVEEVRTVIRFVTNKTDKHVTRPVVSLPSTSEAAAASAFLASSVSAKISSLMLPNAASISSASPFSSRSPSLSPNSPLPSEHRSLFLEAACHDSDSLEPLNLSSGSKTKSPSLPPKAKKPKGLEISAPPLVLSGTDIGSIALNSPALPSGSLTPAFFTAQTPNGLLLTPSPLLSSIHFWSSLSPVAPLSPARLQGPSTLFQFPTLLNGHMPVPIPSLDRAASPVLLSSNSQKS
As to conditions: protein: recombinant; tags: N-terminal GST; dsDNA, one strand shown. In short, it runs like this: as §1

Another assay addresses T7, FEV (Homo sapiens, UniProt Q99581 1-238).
T7 sequence: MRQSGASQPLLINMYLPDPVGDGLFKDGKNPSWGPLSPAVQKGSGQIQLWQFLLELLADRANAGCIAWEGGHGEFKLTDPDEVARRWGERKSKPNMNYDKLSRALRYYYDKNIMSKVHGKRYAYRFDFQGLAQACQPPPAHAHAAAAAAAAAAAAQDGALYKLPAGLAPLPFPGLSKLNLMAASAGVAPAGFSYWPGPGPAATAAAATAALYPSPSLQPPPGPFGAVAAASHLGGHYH
As to conditions: protein: recombinant; tags: N-terminal GST; dsDNA, one strand shown. In short, it runs like this: as §1

The target in another assay is ETV5 (Homo sapiens, UniProt P41161 1-510). The note with it: protein: recombinant; tags: N-terminal GST; dsDNA, one strand shown. In short, it runs like this: as §1
A further assay addresses HSF1 (Homo sapiens, UniProt Q00613 1-529). As to conditions: protein: recombinant; tags: N-terminal GST; chain copies: 3; dsDNA, one strand shown. In short, it runs like this:
as §1

A further assay addresses T8, SPIC (Homo sapiens, UniProt Q8N5J4 1-248).
T8 sequence: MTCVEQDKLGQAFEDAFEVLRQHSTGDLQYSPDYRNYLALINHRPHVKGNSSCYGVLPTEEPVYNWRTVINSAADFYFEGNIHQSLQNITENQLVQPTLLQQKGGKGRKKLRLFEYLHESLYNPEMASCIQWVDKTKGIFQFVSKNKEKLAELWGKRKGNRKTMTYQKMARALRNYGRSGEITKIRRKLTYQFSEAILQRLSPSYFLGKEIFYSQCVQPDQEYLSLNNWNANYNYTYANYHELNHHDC
The note with it: protein: recombinant; tags: N-terminal GST; dsDNA, one strand shown. In short, it runs like this: as §1

In the next assay the target is ELF4 (Homo sapiens, UniProt Q99607 1-663). The note with it: protein: recombinant; tags: N-terminal GST; dsDNA, one strand shown. In short, it runs like this: as §1
The target of the next assay is T9, ELK4 (Homo sapiens, UniProt P28324-2 1-405).
T9 sequence: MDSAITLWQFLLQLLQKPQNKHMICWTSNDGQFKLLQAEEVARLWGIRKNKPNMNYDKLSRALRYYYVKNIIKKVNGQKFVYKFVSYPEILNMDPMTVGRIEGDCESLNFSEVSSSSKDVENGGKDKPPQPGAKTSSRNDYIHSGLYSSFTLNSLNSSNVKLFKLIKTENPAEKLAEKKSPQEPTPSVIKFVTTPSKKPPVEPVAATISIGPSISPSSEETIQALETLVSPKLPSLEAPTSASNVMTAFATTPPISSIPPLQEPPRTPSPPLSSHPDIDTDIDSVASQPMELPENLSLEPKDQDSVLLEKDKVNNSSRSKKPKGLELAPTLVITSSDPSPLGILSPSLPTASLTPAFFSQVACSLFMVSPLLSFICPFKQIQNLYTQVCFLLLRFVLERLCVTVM
As to conditions: protein: recombinant; tags: N-terminal GST; dsDNA, one strand shown. In short, it runs like this: as §1

The next assay deals with T10, ETV2 (Homo sapiens, UniProt O00321 1-342).
T10 sequence: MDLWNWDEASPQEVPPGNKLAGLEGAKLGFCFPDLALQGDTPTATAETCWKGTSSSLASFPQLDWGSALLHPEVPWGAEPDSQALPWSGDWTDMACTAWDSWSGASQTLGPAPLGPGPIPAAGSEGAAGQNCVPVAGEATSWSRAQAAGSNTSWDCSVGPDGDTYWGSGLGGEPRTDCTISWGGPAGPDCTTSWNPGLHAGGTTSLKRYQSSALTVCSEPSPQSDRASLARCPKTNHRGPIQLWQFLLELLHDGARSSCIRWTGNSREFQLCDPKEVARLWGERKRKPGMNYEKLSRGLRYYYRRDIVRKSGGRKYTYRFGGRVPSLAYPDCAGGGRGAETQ
The note with it: protein: recombinant; tags: N-terminal GST; dsDNA, one strand shown. In short, it runs like this:
as §1

Another assay addresses T11, ELF3 (Homo sapiens, UniProt P78545 1-371).
T11 sequence: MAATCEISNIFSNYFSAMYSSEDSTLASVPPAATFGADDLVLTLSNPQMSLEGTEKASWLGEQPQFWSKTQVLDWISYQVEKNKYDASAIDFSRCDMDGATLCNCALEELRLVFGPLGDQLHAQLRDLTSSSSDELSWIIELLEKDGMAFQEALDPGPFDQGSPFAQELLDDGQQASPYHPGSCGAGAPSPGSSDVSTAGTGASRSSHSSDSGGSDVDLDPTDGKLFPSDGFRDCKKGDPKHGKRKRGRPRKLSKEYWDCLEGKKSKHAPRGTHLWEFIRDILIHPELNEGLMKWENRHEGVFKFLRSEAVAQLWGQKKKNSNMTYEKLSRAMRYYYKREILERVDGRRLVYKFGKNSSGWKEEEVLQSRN
The note with it: protein: recombinant; tags: N-terminal GST; dsDNA, one strand shown. In short, it runs like this:
as §1

The target in a further assay is CRX (Homo sapiens, UniProt O43186 1-299). The note with it: protein: recombinant; tags: N-terminal GST; dsDNA, one strand shown. Summed up: as §1
A further assay concerns the target ETV1 (Homo sapiens, UniProt P50549 1-477). The note with it: protein: recombinant; tags: N-terminal GST; dsDNA, one strand shown. In short, it runs like this:
as §1

Chain of ETV5 (P41161 whole entry): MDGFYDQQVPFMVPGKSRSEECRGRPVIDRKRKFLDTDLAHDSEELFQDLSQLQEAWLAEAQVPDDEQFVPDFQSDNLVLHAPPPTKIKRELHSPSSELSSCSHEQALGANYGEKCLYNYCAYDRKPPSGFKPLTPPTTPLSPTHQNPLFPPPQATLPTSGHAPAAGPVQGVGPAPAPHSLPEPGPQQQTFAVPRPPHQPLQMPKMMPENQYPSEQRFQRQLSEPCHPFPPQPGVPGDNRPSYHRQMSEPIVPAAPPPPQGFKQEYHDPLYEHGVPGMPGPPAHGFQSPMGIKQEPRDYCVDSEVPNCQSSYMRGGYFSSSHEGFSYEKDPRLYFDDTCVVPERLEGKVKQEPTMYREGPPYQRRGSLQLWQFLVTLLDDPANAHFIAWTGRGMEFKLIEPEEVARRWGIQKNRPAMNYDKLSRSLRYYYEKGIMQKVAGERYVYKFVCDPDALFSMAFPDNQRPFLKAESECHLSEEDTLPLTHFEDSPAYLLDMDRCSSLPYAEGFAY
Chain of ETV1 (P50549 whole entry): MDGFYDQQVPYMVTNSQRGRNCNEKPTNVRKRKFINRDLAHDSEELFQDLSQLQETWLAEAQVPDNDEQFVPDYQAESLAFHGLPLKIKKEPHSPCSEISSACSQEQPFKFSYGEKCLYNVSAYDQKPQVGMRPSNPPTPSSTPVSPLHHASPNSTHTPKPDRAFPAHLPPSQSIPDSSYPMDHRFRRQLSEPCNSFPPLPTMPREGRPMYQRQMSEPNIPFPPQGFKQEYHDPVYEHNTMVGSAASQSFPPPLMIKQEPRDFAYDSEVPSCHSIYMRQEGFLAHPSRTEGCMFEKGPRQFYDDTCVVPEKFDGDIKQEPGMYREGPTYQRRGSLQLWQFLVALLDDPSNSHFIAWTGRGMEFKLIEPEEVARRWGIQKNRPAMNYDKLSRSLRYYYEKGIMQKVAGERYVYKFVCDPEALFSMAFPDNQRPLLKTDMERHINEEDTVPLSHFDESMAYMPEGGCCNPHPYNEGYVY
Chain of CRX (O43186 whole entry): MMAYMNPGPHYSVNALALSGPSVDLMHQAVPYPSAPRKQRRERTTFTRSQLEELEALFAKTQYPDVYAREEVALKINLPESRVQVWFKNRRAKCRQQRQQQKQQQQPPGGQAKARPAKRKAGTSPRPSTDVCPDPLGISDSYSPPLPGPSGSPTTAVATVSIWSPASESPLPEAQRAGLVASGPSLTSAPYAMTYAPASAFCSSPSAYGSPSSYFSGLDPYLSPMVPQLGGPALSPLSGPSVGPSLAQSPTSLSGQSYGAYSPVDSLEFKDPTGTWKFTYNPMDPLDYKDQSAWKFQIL
Chain of SPIB (Q01892 whole entry): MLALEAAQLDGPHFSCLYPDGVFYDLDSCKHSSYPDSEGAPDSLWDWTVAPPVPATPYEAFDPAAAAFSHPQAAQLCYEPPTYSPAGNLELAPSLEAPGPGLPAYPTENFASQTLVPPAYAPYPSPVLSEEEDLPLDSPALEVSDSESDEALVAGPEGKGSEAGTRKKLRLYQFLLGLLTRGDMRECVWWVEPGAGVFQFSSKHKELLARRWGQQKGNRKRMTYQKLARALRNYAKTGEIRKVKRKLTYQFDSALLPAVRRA
Chain of HSF1 (Q00613 whole entry): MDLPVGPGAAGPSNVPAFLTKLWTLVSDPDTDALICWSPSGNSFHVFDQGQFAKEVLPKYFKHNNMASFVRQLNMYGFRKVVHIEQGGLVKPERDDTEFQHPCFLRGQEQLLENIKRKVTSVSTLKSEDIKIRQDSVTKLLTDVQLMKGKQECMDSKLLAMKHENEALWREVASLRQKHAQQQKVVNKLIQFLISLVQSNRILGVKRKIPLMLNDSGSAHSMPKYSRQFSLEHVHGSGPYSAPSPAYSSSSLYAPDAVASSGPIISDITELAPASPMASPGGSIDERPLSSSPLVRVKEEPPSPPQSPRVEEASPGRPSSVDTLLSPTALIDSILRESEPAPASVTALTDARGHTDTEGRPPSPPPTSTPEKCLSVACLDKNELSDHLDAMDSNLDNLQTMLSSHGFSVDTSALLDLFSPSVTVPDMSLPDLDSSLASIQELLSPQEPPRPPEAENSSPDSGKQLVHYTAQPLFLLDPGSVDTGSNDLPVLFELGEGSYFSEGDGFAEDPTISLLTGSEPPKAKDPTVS
Chain of ELF1 (P32519 whole entry): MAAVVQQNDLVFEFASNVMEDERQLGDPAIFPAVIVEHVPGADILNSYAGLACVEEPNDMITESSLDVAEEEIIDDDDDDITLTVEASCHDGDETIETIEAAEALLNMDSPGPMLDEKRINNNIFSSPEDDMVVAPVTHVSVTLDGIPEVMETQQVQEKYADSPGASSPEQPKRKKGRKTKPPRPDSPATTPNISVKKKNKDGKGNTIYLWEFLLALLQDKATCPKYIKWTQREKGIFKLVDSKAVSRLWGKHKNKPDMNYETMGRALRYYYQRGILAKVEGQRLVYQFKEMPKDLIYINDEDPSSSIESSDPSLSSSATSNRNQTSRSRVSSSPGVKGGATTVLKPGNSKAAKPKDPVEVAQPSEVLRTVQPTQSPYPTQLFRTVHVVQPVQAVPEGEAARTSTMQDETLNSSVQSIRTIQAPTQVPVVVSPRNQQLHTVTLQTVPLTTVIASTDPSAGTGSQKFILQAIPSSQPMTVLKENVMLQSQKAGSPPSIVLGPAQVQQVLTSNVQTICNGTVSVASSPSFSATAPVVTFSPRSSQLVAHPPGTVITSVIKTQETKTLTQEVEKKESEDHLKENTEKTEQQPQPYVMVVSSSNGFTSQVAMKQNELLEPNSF
Chain of ELF4 (Q99607 whole entry): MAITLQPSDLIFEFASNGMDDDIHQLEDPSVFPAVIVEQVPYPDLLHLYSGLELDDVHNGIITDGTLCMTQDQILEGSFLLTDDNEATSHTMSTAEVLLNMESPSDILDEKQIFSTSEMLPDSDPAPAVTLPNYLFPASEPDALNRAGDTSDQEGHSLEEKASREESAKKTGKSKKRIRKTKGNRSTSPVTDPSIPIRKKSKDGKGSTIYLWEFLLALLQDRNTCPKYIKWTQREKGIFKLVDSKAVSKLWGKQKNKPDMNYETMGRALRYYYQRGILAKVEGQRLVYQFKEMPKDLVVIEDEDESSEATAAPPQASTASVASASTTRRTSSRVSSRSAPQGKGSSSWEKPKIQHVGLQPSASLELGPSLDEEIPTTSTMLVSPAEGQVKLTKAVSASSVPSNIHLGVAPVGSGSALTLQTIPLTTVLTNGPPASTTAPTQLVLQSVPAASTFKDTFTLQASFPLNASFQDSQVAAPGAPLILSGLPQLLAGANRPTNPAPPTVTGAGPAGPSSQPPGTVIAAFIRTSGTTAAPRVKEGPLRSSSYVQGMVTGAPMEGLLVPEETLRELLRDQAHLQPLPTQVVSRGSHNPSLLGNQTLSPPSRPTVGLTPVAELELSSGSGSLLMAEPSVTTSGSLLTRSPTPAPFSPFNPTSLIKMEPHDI

As to ACGGCT, the binding signal was 1.02 fold enrichment (6-mer frequency, TF over GST control) with FLI1; 1.16 fold enrichment (6-mer frequency, TF over GST control) in the assay with ELK1; 1.13 fold enrichment (6-mer frequency, TF over GST control) with GABPA; 1.12 fold enrichment (6-mer frequency, TF over GST control) with ERG; 1.08 fold enrichment (6-mer frequency, TF over GST control) in the assay with ELF1; 1 fold enrichment (6-mer frequency, TF over GST control) with EHF. The binding signal was 1.18 fold enrichment (6-mer frequency, TF over GST control) with SPI1; 1.14 fold enrichment (6-mer frequency, TF over GST control) with SPIB; 1.05 fold enrichment (6-mer frequency, TF over GST control) in the assay with ELK3; 1.2 fold enrichment (6-mer frequency, TF over GST control) in the assay with FEV; 1.13 fold enrichment (6-mer frequency, TF over GST control) in the assay with ETV5; 1.13 fold enrichment (6-mer frequency, TF over GST control) with HSF1. The binding signal is 1.1 fold enrichment (6-mer frequency, TF over GST control) with SPIC; 1.1 fold enrichment (6-mer frequency, TF over GST control) with ELF4; 1.14 fold enrichment (6-mer frequency, TF over GST control) with ELK4; 1.07 fold enrichment (6-mer frequency, TF over GST control) with ETV2; 1.13 fold enrichment (6-mer frequency, TF over GST control) with ELF3; 1.36 fold enrichment (6-mer frequency, TF over GST control) with CRX. For the same sequence, the binding signal with ETV1 is 1.05 fold enrichment (6-mer frequency, TF over GST control).
